We go through 36 compounds from PubChem BioAssay AID504357 (The Scripps Research Institute Molecular Screening Center, 2011).

Structures are written as SMILES. Several values for one entry are separate records, joined by “and”; a condition that tells them apart may be missing. Equal values may be shown once. The whole screen tested about 340,000 compounds, of which about 700 (0.21%) were called active. Many of the other results were omitted from the sample, so actives are more common in it than they were. A number with no mark means an inactive call. No stated cut-off is given here; in the data, active means inhibition above about 22% (passing the limit was not always enough); inactive means the rest.

In the assay the target is Mu-type opioid receptor (Homo sapiens) + Delta-type opioid receptor (Homo sapiens) (UniProt P35372+P41143). The assay can be described thus: inverse agonists of MOR-DOR heterodimerization, primary screen, cell-based, luminescence (AID 504357).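 Further: 0% = cells with DMSO and 100% = wells without cells with DMSO.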 The following applies: cell-based MOR-DOR heterodimer luminescence, inverse agonism; at 9.3 µM; hits give high values.
Chain of Mu-type opioid receptor (Homo sapiens) + Delta-type opioid receptor (Homo sapiens) (P35372 whole entry, looked up): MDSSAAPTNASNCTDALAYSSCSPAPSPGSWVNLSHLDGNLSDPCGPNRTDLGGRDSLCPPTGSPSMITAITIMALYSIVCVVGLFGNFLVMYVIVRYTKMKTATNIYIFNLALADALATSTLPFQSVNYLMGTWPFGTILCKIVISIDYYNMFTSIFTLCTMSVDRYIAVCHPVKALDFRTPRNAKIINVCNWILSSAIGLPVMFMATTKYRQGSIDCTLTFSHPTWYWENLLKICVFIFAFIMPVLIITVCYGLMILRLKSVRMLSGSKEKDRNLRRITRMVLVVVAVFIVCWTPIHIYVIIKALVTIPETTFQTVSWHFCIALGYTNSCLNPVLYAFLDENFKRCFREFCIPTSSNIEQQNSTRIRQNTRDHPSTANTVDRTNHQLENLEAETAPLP
Chain of Mu-type opioid receptor (Homo sapiens) + Delta-type opioid receptor (Homo sapiens) (P41143 whole entry, looked up): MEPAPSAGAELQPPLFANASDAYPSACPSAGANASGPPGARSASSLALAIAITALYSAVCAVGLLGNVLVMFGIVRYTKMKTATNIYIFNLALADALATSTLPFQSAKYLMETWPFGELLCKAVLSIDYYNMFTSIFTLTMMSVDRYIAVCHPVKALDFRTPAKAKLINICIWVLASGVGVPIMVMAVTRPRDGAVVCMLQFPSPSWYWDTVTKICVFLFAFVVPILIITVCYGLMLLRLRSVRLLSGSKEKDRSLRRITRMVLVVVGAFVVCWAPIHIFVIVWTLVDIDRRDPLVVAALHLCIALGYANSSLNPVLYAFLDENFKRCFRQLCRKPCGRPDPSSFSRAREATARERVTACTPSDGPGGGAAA
With `CCOC(=O)N1CCN(C(=O)c2ccccc2N(Cc2ccccc2)S(=O)(=O)c2ccc(OC)cc2)CC1`, the inhibition is -2.13%.
Next, `CCCCCCCCCCCCN1[C@@H](CC(C)=O)c2cc(F)cc(F)c2S1(=O)=O`: 8.79%; `O=C(NNC(=O)c1ccc(Cl)cc1Cl)c1cccs1`: 2.42%; `CCNc1nc(NC(C)C)nc(OCCOC(=O)c2ccccc2)n1`: 0.3%.
With `CCOC(=O)c1sc(-c2cccc([N+](=O)[O-])c2)cc1N` the figure was -25.6%.
Next, `CCNC(=S)NNC(=O)Cc1ccccc1`: 2.92%; `Cc1cc(OC(=O)c2ccccc2)c([N+](=O)[O-])c(=O)[nH]1`: -3.39%.
For the compound `Cc1ccc(NNC(=O)c2cccs2)cc1Cl`, the inhibition was 53.4% (active).
With `Cc1ccccc1OCC(=O)NNC(=O)c1ccc(-n2cncn2)c([N+](=O)[O-])c1` the figure was 8.19%.
Next, `Cc1nc2c(-c3ccc(F)cc3)c(C)nn2c(C)c1CCC(=O)N1CCN(c2ccccn2)CC1`: 8.06%.
Next, `O=C1NC(=O)C(CCc2ccccc2)(c2ccccc2)N1` (stereo unspecified): 16.3%; `CCN(CC(=O)NCc1ccco1)S(=O)(=O)c1ccc(F)cc1`: -7.35%; `Cn1c(=S)sc2ccc3ccccc3c21`: -28.3%.
As to `NNc1cccc(C=Cc2ccccc2)cc1=O`, the inhibition was -23.2%.
Next, `CC(CC(=O)N1CCN(c2ccccc2)CC1)S(=O)(=O)c1ccc2c(c1)NC(=O)CS2` (stereo unspecified): 4.28%.
With `O=[N+]([O-])/C=C/c1ccc2c(ccn2Cc2ccccc2)c1` the figure was 38.9% (active); with `CC(C)OC(=O)CN1CCN(c2ccc(Cl)cc2)CC1`, -2.26%.
Next, `COc1ccc(-c2ccc(CNCCCN3CCOCC3)o2)cc1Cl`: -3.74%.
As to `Cc1cccc(C)c1NC(=O)C(Cl)C(=O)c1ccccc1` (stereo unspecified), the inhibition is 34.4% (active).
With `C=CCN1C(=O)C(O)(CC(=O)c2ccc(Cl)cc2)c2ccccc21` (stereo unspecified) the figure was 12%; with `CN1CC(=O)N=C1N`, 16.7% and 15.6%.
Next, `CSCCC(NC(=O)COc1ccccc1)C(=O)OCc1ccc(Cl)cc1` (stereo unspecified): -17.1%; `CCOc1ccc(S(=O)(=O)NCCC(=O)N2CCCCCCC2)cc1`: -1.55%.
In the case of `CN(C)/C=C1/Nc2ccccc2C1=O`, the inhibition is 34.7% (active).
Next, `CC(C)(C)c1nnc(NC(=O)C2c3ccccc3Oc3ccccc32)s1`: -37%; `O=C1N=C(N2CCOCC2)CS1`: 0.02%.
Turning to `CCOc1ccc(S(=O)(=O)N2CCCC(C(=O)N3CCC(C(N)=O)CC3)C2)cc1Cl` (stereo unspecified), the inhibition is 5.16%.
As for `CN(/N=C/c1ccccc1)C(=S)c1ccccc1`, the inhibition was -3.87%.
Next, `CN(C(=O)CCn1c(=S)oc2ccccc21)C1CCCCC1`: 10.3%; `CC(=O)Nc1ccc(S(=O)(=O)N2CCN(c3ccc([N+](=O)[O-])c(NCCN4CCOCC4)c3)CC2)cc1`: 4.65%; `COC(=O)c1cc2occc2n1Cc1nc(-c2ccccc2C)oc1C`: -3.9%.
Next, `CN(CC(=O)O)C(=O)c1ccccc1`: 10.9%; `CC1CCCC(N2CCN(C(=O)c3ccc(F)cc3)CC2)C1` (stereo unspecified): 1.43%.
On to `COc1ccc(CC(=O)OC(C)C(=O)Nc2ccc(S(N)(=O)=O)cc2)cc1` (stereo unspecified), for which the inhibition is 6.12%.
With `COC(=O)c1scc(C)c1NC(=O)CSc1ccc(Cl)cc1` the figure was 0.66%.
With `Cc1ccc(NC2(C#N)C(=O)Nc3ccccc32)cc1` (stereo unspecified) the figure was 63.2% (active).

As a reminder, the inhibition is the change of the read-out against control, counted positive when it falls.
